High-throughput results (PubChem BioAssay)
Hits are enriched below; roughly 0.93% of the tested compounds scored in any of these assays.
TAR Tat displ: HIV-1 TAR-Tat binding disruption | HIV-1 TAR RNA, Tat peptide displacement FRET; active compounds read high | z-score (no concentration beside the values) | 100,000 tested, 0.6% active | AID 1259389; active means z-score of 3 or more in at least 2 runs
CDC25B-CDK2 inh: human CDC25B-CDK2/CyclinA binding inhibition; P30305+P24941; HTRF CDC25B-CDK2/CyclinA binding, anti-His/anti-Flag; active compounds read high; z-score (test concentration not listed); 94,000 tested, 0.72% active; in the data active means z-score above about 3.2
Active calls of the source: *; x = no result shown.

SMILES	TAR Tat displ	CDC25B-CDK2 inh
O=C1c2cc(O)cc(O)c2OC[C@@H]1c1ccc(O)c(O)c1	23*	x
O=C1c2ccccc2-c2onc3c(N4CCN(CCO)CC4)cc(NCc4ccco4)c1c23	-5.5	0.21
Cc1nc2ncnn2c(C)c1CCC(=O)N1CCCCC1	0.35	-0.36
CCOC(=O)C(=CNNC(=O)c1cccs1)C(=O)OCC	x	-3.8
COC(=O)c1cc(=O)c(O)c2c(O)c(O)ccc2c1	25*	x
COc1ccc(S(=O)(=O)N2CCN(c3cc(N4CCCCC4)nc(C)n3)CC2)cc1C	0.48	-2.1
Cn1c(CSc2ccccc2)n[nH]c1=S	x	-0.72
CCCCNc1cc(N2CCN(CCO)CC2)c2noc3c2c1C(=O)c1ccccc1-3	7.7*	0.83
CCN(CC)C(=O)CSc1nnc(-c2nonc2NC(C)=O)n1-c1ccccc1	0.23	-0.28
Cc1c(C(=O)O)sc2nc3n(c(=O)c12)CCCCC3	0.24	0.05
O=c1cc(-c2ccc(O)cc2)oc2cc(O)cc(O)c12	3.4	0.12
COc1cc2nc(Nc3ccc(F)cc3)nc(N)c2cc1OC	1.6	13*
Cc1ccc(C)n1-c1ccc(Cl)c(C(=O)O)c1	16*	0
COc1ccc(Cl)cc1Nc1nc(-c2c(C)nc3ccccn23)cs1	8.3*	6.6
CCCS(=O)(=O)N1CCCc2ccc(NS(=O)(=O)c3ccc(OC)cc3OC)cc21	6*	x
O=C1CCN(c2cc(Nc3ccc(C(=O)O)cc3)c3c4c(onc24)-c2ccccc2C3=O)CC1	27*	14
COc1ccc(C2c3c(-c4ccccc4O)n[nH]c3C(=O)N2CCc2ccccc2)cc1OC (configuration not stated)	1.4	2.2
Cc1nnsc1C(=O)NNS(=O)(=O)c1cccs1	x	-0.84
CCCC1=NN(c2ccc(Cl)cc2)C(=O)C1	0.59	6.2*
Cc1nn(-c2nncc(-c3ccc(Cl)cc3)n2)c2c1C(c1ccc(O)cc1)CC(=O)N2 (configuration not stated)	4.7	3.4
COc1ccc(OC)c(NC(=O)NC(C)c2c(-n3cccc3)sc3c2CCCC3)c1 (configuration not stated)	-0.12	-5.1
COc1ccc(-c2nc(=S)c3c([nH]2)Oc2ccccc2C3)cc1OC	1.6	0.7
Cc1cc(-c2nnc(SCC(=O)c3ccc(Cl)cc3)o2)no1	-0.16	-6.6
Cc1ccc(C2CC(=O)N3CN(C4CCCC4)CSC3=C2C#N)cc1 (configuration not stated)	0.26	0.66
Cn1c(=O)c2c(-c3ccc(Br)cc3)n(-c3ccc4c(c3)nc(CO)n4C)cc2n(C)c1=O	1.7	15*
SMILES	TAR Tat displ	CDC25B-CDK2 inh
O=C1c2cccnc2C(=O)N1Cc1ccc(F)cc1S(=O)(=O)Nc1ccc(F)cc1F	1.1	x
O=C(CSC1=Nc2ccccc2C2=NC(Cc3c[nH]c4ccccc34)C(=O)N12)NC1CCCCC1 (configuration not stated)	0.74	x
Cc1nnc(NC(=O)c2cncc(Br)c2)s1	1.5	-0.54
CN(C)c1cc(-c2cccc([N+](=O)[O-])c2)oc(=O)c1Cl	x	-1.3
Nc1ccc(-c2nc3ccc(N)cc3s2)cc1	1.8	-3.9
O=C(O)CCC(=O)NCC(=O)c1ccc(F)cc1	x	-2.2
Cc1ccc(C2CC(=O)N3CN(C(C)c4ccccc4)CSC3=C2C#N)cc1 (configuration not stated)	1.2	5*
CCn1c(SCCOc2ccccc2F)nc2ccccc21	0.81	-1.2
Cc1cc(Nc2ccc(N(C)C)cc2)c2cccc(C)c2n1	22*	-0.51
Cn1c(=O)c2cc(C(=O)NCCCN3CCCC3)sc2c2ccccc21	-0.48	0.42
C=CCSc1nc2c(c(=O)[nH]1)C(c1ccc(O)c(O)c1)CC(=O)N2 (configuration not stated)	19*	16*
CCOC(=O)C1=C(C)NC2=C(C(=O)CC(C)(C)C2)C1c1ccc(N(CC)CC)cc1 (configuration not stated)	1.1	0.6
COCCNC(=O)Nc1ccc2snnc2c1	1.8	7.8*
CC(=O)Nc1c2n(c3ccc(F)cc13)CC(C)(C(=O)NC1CCCCC1)N(C(C)C)C2=O (configuration not stated)	18*	x
CCOC(=O)c1cc(C#N)c(Sc2ccccn2)nc1C(F)(F)F	x	-1.3
Cc1cccc(Nc2nc(-c3ccc(O)c(O)c3)cs2)n1	16*	-0.54
O=C(NC1CC1)c1ccc2cccc(O)c2n1	1.7	x
Cc1ncc(CCCCN(C)C)c2c1[nH]c1ccccc12	3.7	1.1
